Results filed as inconclusive are left out. Active and inactive are the calls of the source. Unless noted, calls come from the whole dose curve; as a rule, active = well fitted curve in the direction sought with a large enough effect in the repeat runs; inconclusive = weak or mixed curves; inactive = no such curve, though single readings can be large; an effect the other way counts as inactive or inconclusive.
Tests used:
[1] = qHTS RealTime-Glo MT Cell Viability Assay in HEK293 cells - 24 hour (AID 1224886); note: top concentration of the series differs between compounds; nearly all actives have a fitted effect of over 50% in size
Procedure, shortened: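 Nonlytic real-time viability readout: viable cells convert prosubstrate to NanoLuc substrate, giving luminescence proportional to live cell number. HEK293, 600 cells/well, compound added after 5 h, continuous culture at 37 C.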

[2] = A CellTox Green Cytotoxicity Assay to monitor cytotoxicity in HEK293 cells - 16 hour (AID 1224888); note: nearly all actives have a fitted effect of over 35% in size
Procedure, shortened: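 HEK293 cells, 600/well, were preincubated 5 hours and then exposed to compounds at 37 C for up to 40 hours. A cell-impermeant cyanine dye staining dead-cell DNA was read by fluorescence at 0, 8, 16, 24, 32 and 40 h time points.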

[3] = qHTS RealTime-Glo MT Cell Viability Assay in HepG2 cells - 0 hour (AID 1224889); note: nearly all actives have a fitted effect of over 50% in size
Procedure, shortened: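 Luminescence read-out: viable HepG2 cells reduce a prosubstrate to a NanoLuc substrate, giving a signal proportional to live cell number. Reads taken at 0, 8, 16, 24, 32 and 40 h of compound exposure at 37 C.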

[4] = A CellTox Green Cytotoxicity Assay to monitor cytotoxicity in HepG2 cells - 8 hour (AID 1224890); note: nearly all actives have a fitted effect of over 45% in size
Procedure, shortened: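 HepG2 cells, 600/well, preincubated 5 h with CellTox Green dye, then exposed to Tox21 compounds in DMSO at 37 C for up to 40 h. Dead-cell DNA fluorescence read at the indicated time point.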

[5] = qHTS assay to identify small molecule antagonists of the estrogen receptor alpha (ER-alpha) signaling pathway using the BG1 cell line in the presence of 0.1 nM 17-beta-estradiol - cell viability counter screen (AID 1259241); note: nearly all actives have a fitted effect of over 40% in size
Procedure, shortened: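 In this screen, hormone-deprived VM7Luc4E2 cells were seeded at 4,000 per well, dosed with compound and 0.1 nM estradiol final, and incubated 22 hr at 37C and 5% CO2; fluorogenic live-cell protease signal reported viability.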

[6] = qHTS assay to identify small molecule antagonists of the androgen receptor (AR) signaling pathway using the MDA cell line in the presence of 0.5 nM R1881 - cell viability counter screen (AID 1259242); note: nearly all actives have a fitted effect of over 45% in size
Procedure, shortened: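 MDA-kb2 cells (MMTV-luciferase, AR/GR responsive) were treated with compounds plus 0.5 nM R1881 (final) for 16 hr at 37C, 0% CO2. Viability was then read in the same wells as live-cell protease fluorescence (CellTiter-Fluor, 30 min).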

[7] = molecular target: Androgen receptor (Homo sapiens) (UniProt P10275); assay: qHTS assay to identify small molecule antagonists of the androgen receptor (AR) signaling pathway using the MDA cell line in the presence of 0.5 nM R1881 (AID 1259243); note: nearly all actives have a fitted effect of over 50% in size
Sequence of Androgen receptor (Homo sapiens) (P10275 whole entry, looked up): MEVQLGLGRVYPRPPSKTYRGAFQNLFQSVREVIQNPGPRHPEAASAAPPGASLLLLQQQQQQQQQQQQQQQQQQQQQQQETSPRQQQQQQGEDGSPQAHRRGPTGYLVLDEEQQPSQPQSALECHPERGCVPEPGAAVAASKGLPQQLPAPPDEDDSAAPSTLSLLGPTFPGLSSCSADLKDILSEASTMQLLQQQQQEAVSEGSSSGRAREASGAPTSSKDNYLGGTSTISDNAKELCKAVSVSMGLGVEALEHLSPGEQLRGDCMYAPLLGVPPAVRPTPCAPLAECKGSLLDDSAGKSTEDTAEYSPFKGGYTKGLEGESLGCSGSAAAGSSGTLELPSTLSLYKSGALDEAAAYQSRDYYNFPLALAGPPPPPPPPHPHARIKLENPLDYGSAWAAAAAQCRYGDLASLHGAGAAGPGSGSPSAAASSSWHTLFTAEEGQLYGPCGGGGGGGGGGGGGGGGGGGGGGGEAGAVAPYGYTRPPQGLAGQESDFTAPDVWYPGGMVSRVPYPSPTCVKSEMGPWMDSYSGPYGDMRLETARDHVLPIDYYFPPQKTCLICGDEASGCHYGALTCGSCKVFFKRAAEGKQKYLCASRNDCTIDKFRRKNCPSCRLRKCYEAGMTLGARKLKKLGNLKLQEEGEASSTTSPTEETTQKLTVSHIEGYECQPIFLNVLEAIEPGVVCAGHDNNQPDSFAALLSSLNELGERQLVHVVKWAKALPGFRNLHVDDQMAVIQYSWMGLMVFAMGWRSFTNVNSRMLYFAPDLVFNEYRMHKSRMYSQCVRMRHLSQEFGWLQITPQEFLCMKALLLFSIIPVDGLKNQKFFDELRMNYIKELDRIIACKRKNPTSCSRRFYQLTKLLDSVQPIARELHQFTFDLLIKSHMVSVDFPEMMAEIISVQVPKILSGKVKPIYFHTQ
Procedure, shortened: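 MDA-kb2 cells (MMTV-luciferase, responsive to AR and GR) at 3,000/well, rested 5 h at 37C, 0% CO2, then given compounds plus 0.5 nM R1881 (final) for 16 hr. Luciferase read with ONE-Glo after 30 min at room temperature.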

[8] = qHTS assay to identify small molecule HDAC inhibitors - cell viability counter screen (AID 1259365); note: series mostly up to about 92 µM; nearly all actives have a fitted effect of over 50% in size
Procedure, shortened: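 Measured quantity is CellTiter-Glo luminescence from wild-type HCT-116 cells after compound incubation of 2hr at 37C, 5% CO2; reagent developed 30min at room temperature.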

[9] = qHTS assay to identify small molecule agonists of the sonic hedgehog signaling (Shh) pathway - cell viability counter screen (AID 1259366); note: nearly all actives have a fitted effect of over 50% in size
Procedure, shortened: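 In quantitative high-throughput format, 3T3 Gli1-Luc cells were exposed to compounds for 24hr and multiplexed for viability using CellTiter-Fluor, incubated 1hr at 37C before the fluorescence read.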

[10] = qHTS assay to identify small molecule antagonists of the sonic hedgehog signaling (Shh) pathway - cell viability counter screen (AID 1259367); note: nearly all actives have a fitted effect of over 55% in size
Procedure, shortened: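 Cells: 3T3 Gli1-Luc, 2,000/well, 4 hr pre-incubation. Compounds in DMSO, then conditioned medium. Incubation 24 hr, 37C, 5% CO2. CellTiter-Fluor at 23 hr, 1 hr, fluorescence.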

[11] = qHTS assay to identify small molecule antagonists of the sonic hedgehog signaling (Shh) pathway (AID 1259369; calls by dose curve; note: nearly all actives have a fitted effect of over 45% in size)
Procedure, shortened: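 NIH/3T3-derived Gli1-Luc reporter cells plated 4 h, dosed with compound, then stimulated with conditioned medium for 24 h at 37 C. Firefly luciferase luminescence read after 30 min with detection reagent at room temperature.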

[12] = molecular target: Estrogen receptor beta (Homo sapiens) (UniProt Q92731); assay: qHTS assay to identify small molecule agonists of the estrogen receptor beta (ER-beta) signaling pathway (AID 1259377; active = well fitted activation curve with a large enough effect in the signal ratio in the repeat runs, not every such curve was filed as active; the % refers to the signal ratio)
Sequence of Estrogen receptor beta (Homo sapiens) (Q92731 whole entry, looked up): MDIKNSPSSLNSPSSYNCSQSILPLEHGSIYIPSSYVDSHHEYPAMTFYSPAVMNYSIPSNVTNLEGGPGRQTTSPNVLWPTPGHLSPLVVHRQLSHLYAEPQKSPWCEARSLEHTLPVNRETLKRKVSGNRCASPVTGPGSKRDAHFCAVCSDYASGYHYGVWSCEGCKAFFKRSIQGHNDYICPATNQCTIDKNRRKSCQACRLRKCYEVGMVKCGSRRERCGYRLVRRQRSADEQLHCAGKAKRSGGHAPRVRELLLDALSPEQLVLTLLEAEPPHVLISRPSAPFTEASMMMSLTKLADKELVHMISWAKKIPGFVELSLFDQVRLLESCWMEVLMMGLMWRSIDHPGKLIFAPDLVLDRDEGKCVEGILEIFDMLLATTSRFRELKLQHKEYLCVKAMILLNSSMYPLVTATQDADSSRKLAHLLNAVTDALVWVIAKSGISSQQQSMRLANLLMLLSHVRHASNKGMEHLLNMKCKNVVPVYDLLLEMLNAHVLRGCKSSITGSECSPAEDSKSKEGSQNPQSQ
Procedure, shortened: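 Reporter cells (HEK293T, ER-beta-UAS-bla) receive compounds or DMSO after a 6 hr pre-incubation. They then incubate 16 hr at 37C/5% CO2, and fluorescence from LiveBLAzer B/G substrate is measured after 2 hours at room temperature.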

[13] = molecular target: Estrogen receptor beta (Homo sapiens) (UniProt Q92731); assay: qHTS assay to identify small molecule antagonists of the estrogen receptor beta (ER-beta) signaling pathway (AID 1259378; active = well fitted inhibition curve with a large enough effect in the signal ratio in the repeat runs, not every such curve was filed as active; the % refers to the signal ratio)
Procedure, shortened: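 Antagonist mode: compounds added to beta-lactamase reporter HEK293T ER-beta-UAS cells stimulated with E2 (1nM final), 16 hr at 37C. LiveBLAzer B/G FRET substrate, 2 hours room temperature, fluorescence read-out.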

[14] = qHTS assay to identify small molecule agonists of the androgen receptor (AR) signaling pathway in the presence of an antagonist - cell viability counter screen (AID 1259379);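 note: MDA-kb2 human breast cancer cells carrying an MMTV luciferase reporter; series mostly up to about 92 µM; nearly all actives have a fitted effect of over 25% in size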
Procedure, shortened: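 MDA-kb2 cells (MMTV-luciferase, AR/GR), 3,000/well, 5 h attachment, then 3.0 µM nilutamide (final) and compounds at 15 concentrations. Viability by CellTiter-Fluor fluorescence after 16 h at 37 °C, 0% CO2, in the reporter wells.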

[15] = qHTS RealTime-Glo MT Cell Viability Assay in HEK293 cells - 8 hour (AID 1224887)
Procedure, shortened: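 600 cells/well were plated with the nonlytic NanoLuc/prosubstrate reagent, pre-incubated 5 h, then given 23 nL of compound in DMSO. Incubation at 37 C for 40 h, with luminescence from viable-cell-reduced substrate read repeatedly from 0 h.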

[16] = qHTS assay to identify small molecule agonists of the estrogen receptor beta (ER-beta) signaling pathway - cell viability counter screen (AID 1259380); note: nearly all actives have a fitted effect of over 30% in size
Procedure, shortened: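 ER-beta-UAS-bla HEK293T cells in medium with 2% charcoal-stripped FBS, pre-incubated 6 hr, then treated 16 hr at 37C. Cytotoxicity read in the same wells by CellTiter-Glo luminescence after 30 min at room temperature.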

[17] = molecular target: Estrogen receptor (Homo sapiens) (UniProt P03372); assay: qHTS assay to identify small molecule antagonists of the estrogen receptor alpha (ER-alpha) signaling pathway using the BG1 cell line in the presence of 0.1 nM 17-beta-estradiol (AID 1259244); note: nearly all actives have a fitted effect of over 50% in size
Sequence of Estrogen receptor (Homo sapiens) (P03372 whole entry, looked up): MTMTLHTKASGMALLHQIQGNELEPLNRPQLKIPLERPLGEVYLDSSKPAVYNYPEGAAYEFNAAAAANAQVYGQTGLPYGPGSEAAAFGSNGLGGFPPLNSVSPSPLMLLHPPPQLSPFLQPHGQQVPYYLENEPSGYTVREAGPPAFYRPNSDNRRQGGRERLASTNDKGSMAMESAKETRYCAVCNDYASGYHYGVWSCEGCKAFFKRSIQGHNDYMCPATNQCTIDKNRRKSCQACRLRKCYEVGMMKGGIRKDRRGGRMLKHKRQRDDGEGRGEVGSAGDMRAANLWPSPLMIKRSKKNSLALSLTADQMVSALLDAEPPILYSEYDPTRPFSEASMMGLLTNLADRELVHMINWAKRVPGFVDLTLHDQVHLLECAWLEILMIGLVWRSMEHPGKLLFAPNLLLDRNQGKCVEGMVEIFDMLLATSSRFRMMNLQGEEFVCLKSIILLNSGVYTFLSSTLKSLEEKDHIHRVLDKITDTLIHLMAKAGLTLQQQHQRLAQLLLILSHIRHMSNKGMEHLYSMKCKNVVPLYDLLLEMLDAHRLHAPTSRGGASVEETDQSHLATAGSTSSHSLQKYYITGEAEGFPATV
Procedure, shortened: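 VM7Luc4E2 cells (endogenous full-length ER-alpha, 4×ERE-luciferase), kept 5 days in phenol red-free, charcoal-stripped FBS medium; 4,000 cells/well. Compounds added with 0.1 nM (final) 17beta-estradiol, 22 hr at 37C; luminescence read with ONE-Glo after 30 min.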

[18] = qHTS assay to identify small molecule phospholipidosis (PLD) inducers (AID 1259344; active = well fitted curve in the direction sought with a large enough effect; an effect the other way counts as inactive or inconclusive)
Procedure, shortened: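 Phospholipidosis is scored by imaging LipidTOX-stained pits in HepG2 cells exposed to compound for 24 h at 37 C; pit counts and integrated intensities per well and per cell serve as outputs.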

[19] = qHTS assay to identify small molecule HDAC inhibitors (AID 1259364); note: nearly all actives have a fitted effect of over 45% in size; note: potency is the fitted concentration of half-maximal effect
Procedure, shortened: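 Wild-type HCT-116 cells, plated overnight at 37 C, exposed to compounds 2 hr at 37 C; luminogenic HDAC-Glo substrate then added 30 min at room temperature. Luminescence reports relative endogenous class I/II HDAC activity.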

[20] = qHTS assay to identify small molecule agonists of the sonic hedgehog signaling (Shh) pathway (AID 1259368; calls by dose curve;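 note: NIH/3T3-derived 3T3Gli1-Luc cells carrying a stable Gli1-driven firefly luciferase reporter; series mostly up to about 92 µM; nearly all actives have a fitted effect of over 15% in size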)
Procedure, shortened: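 NIH/3T3-derived 3T3Gli1-Luc cells with stably integrated Gli1-driven firefly luciferase, 2,000 cells/well, compounds added after 4 hr. Incubated 24 hr at 37C, 5% CO2; luminescence read after 30 min with luciferase reagent at room temperature.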

Measured: Potency

COc1ccc(CCO)cc1
inactive: [1] | [2] | [3] | [4] | [5] | [6] | [7] | [8] | [9] | [10] | [11] | [12] | [13] | [14]

C=CC(=O)CCCCC
inactive: [1] | [15] | [3] | [5] | [8] | [9] | [10] | [11] | [14] | [16]

CO/N=C(/C(=O)N[C@@H]1C(=O)N2C(C(=O)[O-])=C(C[n+]3ccn4ncccc43)CS[C@H]12)c1nsc(N)n1
inactive: [1] | [15] | [3] | [5] | [6] | [17] | [18] | [19] | [8] | [9] | [10] | [11] | [12] | [13] | [14] | [16]

O=C(O)CCCCCC(=O)O
inactive: [1] | [15] | [3] | [5] | [6] | [17] | [19] | [8] | [9] | [10] | [20] | [11] | [13] | [14] | [16]

CC(=O)CC(=O)Nc1ccc(C)cc1C
inactive: [1] | [15] | [3] | [5] | [6] | [7] | [8] | [10] | [20] | [12] | [13] | [14] | [16]

COc1cc(/C=C/C(N)=O)cc(OC)c1OC
inactive: [1] | [2] | [3] | [4] | [5] | [6] | [7] | [17] | [19] | [8] | [9] | [10] | [20] | [11] | [12] | [14] | [16]

CC(=O)Nc1ccc(OC(=O)c2ccccc2OC(C)=O)cc1
inactive: [1] | [15] | [3] | [4] | [6] | [17] | [18] | [8] | [9] | [10] | [20] | [14] | [16]
active: [19] 23.7 µM

CCOC(=O)CC1(C)OCC(C)O1 (stereo not given)
inactive: [1] | [15] | [3] | [5] | [6] | [17] | [19] | [8] | [10] | [20] | [11] | [12] | [14] | [16]

ONc1ccccc1
inactive: [1] | [15] | [3] | [5] | [17] | [9] | [10] | [20] | [11] | [14] | [16]

CC(C)(C)NC[C@H](O)COc1cccc2c1CCCC2=O
inactive: [1] | [15] | [6] | [17] | [18] | [19] | [8] | [9] | [10] | [20] | [13] | [14] | [16]

CCCCOC(=O)[C@H](C)O
inactive: [1] | [2] | [3] | [4] | [5] | [6] | [17] | [19] | [8] | [9] | [10] | [20] | [11] | [14] | [16]

CCC(C)C(C)=O (stereo not given)
inactive: [1] | [2] | [3] | [4] | [5] | [6] | [17] | [19] | [8] | [9] | [10] | [20] | [11] | [12] | [14] | [16]

CC(=O)OC1CCCCC1C(C)(C)C (stereo not given)
inactive: [1] | [2] | [3] | [4] | [5] | [6] | [7] | [17] | [19] | [9] | [10] | [20] | [11] | [12] | [13] | [14] | [16]

CC(O)CC(C)O (stereo not given)
inactive: [1] | [15] | [4] | [5] | [6] | [19] | [8] | [9] | [10] | [20] | [11] | [14] | [16]

CCc1occc(=O)c1O
inactive: [1] | [2] | [3] | [4] | [5] | [6] | [17] | [19] | [8] | [9] | [10] | [20] | [11] | [14] | [16]

CCCC(=O)OC/C=C(\C)CCC=C(C)C
inactive: [1] | [15] | [5] | [6] | [17] | [8] | [10] | [20] | [11] | [12] | [13] | [14] | [16]

O=C1CCC(=O)N1Cl
inactive: [1] | [15] | [3] | [17] | [19] | [8] | [9] | [10] | [11] | [13] | [14] | [16]

CC(C)C[C@@H]1[C@H](c2ccccc2)OC(=O)N1CCCN1CCCCCC1
inactive: [15]

CC12CCC(C1)C(C)(C)C2O (stereo not given)
inactive: [15]

— PubChem BioAssay (Tox21)
